Data on 40 compounds can be found in PubChem BioAssay AID1026 (Columbia University Molecular Screening Center, 2008).

Values without a mark were called inactive. How the calls were made is not given here.

The assay deals with Bifunctional epoxide hydrolase 2 (Homo sapiens) (UniProt P34913). As to the kind of experiment: sEH inhibitor concentration-response potency, dose response, biochemical, human sEH, fluorescence, Infinite200 (AID 1026). The note with it: recombinant human sEH, fluorogenic substrate, at 0.2 µM, stronger effect = higher value.
Bifunctional epoxide hydrolase 2 (Homo sapiens), sequence (P34913 whole entry, looked up): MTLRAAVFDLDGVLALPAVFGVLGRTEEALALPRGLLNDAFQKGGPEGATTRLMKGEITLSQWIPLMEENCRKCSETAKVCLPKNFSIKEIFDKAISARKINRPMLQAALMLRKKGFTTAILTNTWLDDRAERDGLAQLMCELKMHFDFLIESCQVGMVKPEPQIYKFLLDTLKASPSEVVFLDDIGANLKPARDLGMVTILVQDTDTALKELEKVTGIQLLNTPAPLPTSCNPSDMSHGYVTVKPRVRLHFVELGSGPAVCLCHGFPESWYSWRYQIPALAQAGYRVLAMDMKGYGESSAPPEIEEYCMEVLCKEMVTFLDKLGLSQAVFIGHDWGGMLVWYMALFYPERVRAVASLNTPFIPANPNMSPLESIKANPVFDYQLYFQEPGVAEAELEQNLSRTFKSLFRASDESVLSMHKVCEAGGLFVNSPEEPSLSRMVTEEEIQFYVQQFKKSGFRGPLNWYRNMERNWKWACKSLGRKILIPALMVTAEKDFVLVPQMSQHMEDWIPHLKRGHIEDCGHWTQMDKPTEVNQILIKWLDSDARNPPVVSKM
With `CCn1c(C(=O)N2CCCC(C(=O)NCCCc3ccccc3)C2)cc2sccc21` (stereo not given), the inhibition is 65.6%.
In the case of `O=C(NCCc1ccccc1)NC1CCCCC1`, the inhibition was 44.6%.
To `O=C(NCCC1=CCCCC1)C1CCCN(c2nc3ccccc3o2)C1` (stereo not given) belongs 53.6%.
The figure for `O=C(CCCN1C(=O)c2ccccc2C1=O)Nc1ccc(S(=O)(=O)N2CCCCC2)cc1` is 58%; for `Cc1ccccc1-c1nc(CN2CCC(C(=O)NCCC3=CCCCC3)CC2)c(C)o1` it is 55.6%; for `O=C(Nc1ccc(Cc2ccncc2)cc1)C1CCC(N2C(=O)C3C4C=CC(C5CC45)C3C2=O)CC1` (stereo not given) it is 56.4%.
Consider `O=C(COC(=O)c1ccc(S(=O)(=O)NCc2ccco2)cc1)NC1CCCCCC1`, for which the inhibition is 62.6%.
The figure for `O=C(CCC1CCCCC1)NNC(=O)NC12CC3CC(CC(C3)C1)C2` is 59.2%; for `O=C(CN1C(=O)c2ccccc2S1(=O)=O)Nc1ccc(S(=O)(=O)N2CCCCC2)cc1` it is 49.9%; for `Cc1oc(-c2ccccc2F)nc1CN1CCC(C(=O)NC2CCCCCCC2)CC1` it is 63.1%.
To `CC(Cc1cccs1)NC(=O)Nc1cccc(Cl)c1` (stereo not given) belongs 51.7%; to `CCc1cccc(NC(=O)NC2CCCCC2)c1`, 70.5%; to `O=C(NCCC1=CCCCC1)C1CCCN(S(=O)(=O)c2ccccc2)C1` (stereo not given), 48.7%.
The figure for `O=C(NCc1ccc(N2CCCC2=O)cc1)NC1CCCCC1` is 47.5%; for `COc1ccc(NC(=O)N2CCCC(c3nc(-c4ccc(C(C)C)cc4)no3)C2)cc1` (stereo not given) it is 64.5%; for `Cc1ccc(CCNC(=O)C2CCCN(S(=O)(=O)c3cccc4nsnc34)C2)cc1` (stereo not given) it is -5.2%.
In the case of `CC(=O)NC(=S)Nc1ccc(NC(=O)COc2ccc(Cl)cc2Cl)cc1`, the inhibition is 44.2%.
The figure for `CC(C)c1ccc(NC(=O)NC2CCN(CC(=O)Nc3cccc4ccccc34)CC2)cc1` is 62.2%; for `CCN(CCNC(=O)Nc1ccc(Cl)cc1)c1ccccc1` it is 39.1%.
To `CC1CCCC(NC(=O)Nc2cccs2)C1C` (stereo not given) belongs 49.2%; to `COC(=O)[C@@H](NC(=O)NCc1ccccc1Cl)C(C)C`, 61.5%; to `CS(=O)(=O)N(Cc1ccc(C(=O)NCCSCc2ccco2)cc1)c1ccccc1`, 53.6%.
In the case of `CC(Cc1cccs1)NC(=O)NC1CCCCC1` (stereo not given), the inhibition is 57.2%.
As for `CC1CCCCN1C(=O)NC12CC3CC(CC(C3)C1)C2` (stereo not given), the inhibition was 16.8%.
For the compound `O=C(Nc1ccccc1)Nc1ccc(S(=O)(=O)N2CCCCC2)cc1`, the inhibition was 72.3%.
With `CC(NC(=O)NC12CC3CC(CC(C3)C1)C2)C1CCCO1` (stereo not given), the inhibition is 71.5%.
The figure for `Cc1cc2nc(-c3ccc(SCC(=O)N4CCc5ccccc54)nc3)[nH]c2cc1C` is 56.7%.
The figure for `O=C(Nc1cccc(C(F)(F)F)c1)N1CCC(c2nc(-c3ccc(F)cc3)no2)CC1` is 68.4%; for `O=C(NCCC1=CCCCC1)C1CCN(c2nc3ccccc3o2)CC1` it is 45.6%.
To `CC1CC(C)CN(C(=O)c2ccc3c(=O)n(Cc4ccc5c(c4)OCO5)c(=S)[nH]c3c2)C1` (stereo not given) belongs 54.3%; to `CCCCNC(=O)CSc1nc2ccc(NC(=O)CSc3nnc(COc4ccccc4C)n3C)cc2s1`, 58.5%.
On to `O=C(NCC1CCCC(CNC(=O)N2CCc3ccccc32)C1)N1CCc2ccccc21` (stereo not given), for which the inhibition was 60.4%.
The figure for `Cc1ccc(-n2nnnc2SCC(=O)NCCC2=CCCCC2)c(C)c1` is 41.9%.
`O=C(N/N=C\c1ccc(Cl)s1)c1cccs1`: the inhibition is 74%.
To `COc1ccccc1NS(=O)(=O)c1cccc(C(=O)N/N=C(\C)c2ccc(-n3ccnc3)cc2)c1` belongs 46.4%; to `O=C1CSc2ccc(C(=O)NCCC3=CCCCC3)cc2N1`, 51.9%; to `O=C(CSCc1ccc(Cl)cc1)N/N=C/c1ccc(Cl)cc1Cl`, 55.6%.
The figure for `CCC(=O)N1CCc2cc(S(=O)(=O)CCC(=O)NCCC3=CCCCC3)ccc21` is 40%; for `O=C(NCCSCc1ccco1)Nc1cccc(Cl)c1` it is 46.2%; for `CCN(CCCNC(=O)CCCCn1c(=O)[nH]c2ccccc2c1=O)c1ccccc1` it is 38.1%.
